The results in this text go back to PubChem BioAssay (NCI).

The panel holds about 79,000 compounds, 15% with a hit somewhere; the sample as a whole holds those more often. A number with no mark means an inactive call. Active and inactive are the calls of the source. Cut-off read from the data, not from the text of the source: active = growth inhibition above about 70%; inactive = the rest.

Assay [1] in a line: NCI Yeast Anticancer Drug Screen. Data for the rad50 strain (AID 155).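 Note: 0% = growth of vehicle-only cultures of the same strain.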 The note with it: S. cerevisiae rad50 strain growth inhibition; at 50.0 µM; active compounds read high. In short, it runs like this: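 Genetically altered yeast (DNA repair pathway); compound treatment; growth inhibition vs vehicle ctrl.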
Assay [2] in a line: NCI Yeast Anticancer Drug Screen. Data for the mec2-1 strain (AID 157). To be noted: S. cerevisiae mec2-1 strain, at 50.0 µM, active compounds read high. The gist of the method: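 Readout is yeast growth inhibition, normalised to vehicle-treated controls, in the mec2-1 strain exposed to compound.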
A short description of assay [3]: NCI Yeast Anticancer Drug Screen. Data for the sgs1 mgt1 strain (AID 161).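 Note: 0% = growth of cultures given vehicle only.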 To be noted: S. cerevisiae sgs1 mgt1 strain, at 50.0 µM, active compounds read high. In short, it runs like this: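 Percent growth inhibition was derived by comparing compound-exposed mutant yeast with vehicle-exposed cultures. The strain carries alterations in DNA damage repair.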
A short description of assay [4]: NCI Yeast Anticancer Drug Screen. Data for the cln2 rad14 strain (AID 165).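 Note: 0% = growth equal to vehicle treated cultures.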 To be noted: S. cerevisiae cln2 rad14 strain, at 50.0 µM, active compounds read high. In short, it runs like this: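 Relative to vehicle controls, growth inhibition of compound-treated cln2 rad14 yeast was recorded.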
Assay [5] is described as follows: NCI Yeast Anticancer Drug Screen. Data for the bub3 strain (AID 167). To be noted: S. cerevisiae bub3 mutant strain, at 50.0 µM, active compounds read high. In short, it runs like this:
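Yeast carrying a defined mutation is treated with each compound, and growth is compared with that of vehicle-exposed cells to give inhibition.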

Assay [6] is described as follows: NCI Yeast Anticancer Drug Screen. Data for the mlh1 rad18 strain (AID 175). The note with it: S. cerevisiae mlh1 rad18 strain growth inhibition; at 50.0 µM; active compounds read high. In short, it runs like this:
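Test agents were incubated with a yeast strain of defined genotype (DNA damage repair defect). Inhibition of growth was derived by comparison with vehicle-exposed cultures.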

With `CNc1nc(SCc2ccccc2)c2ncn(C3OC(CO)C(O)C3O)c2n1` (stereo not given), the growth inhibition in assay [1] is 11.3%; in assay [2], 4.8%; in assay [3], 16.9%; in assay [4] it was 19.9%; in assay [5], 4.95%; in assay [6], 17.9%.

Regarding `Cc1ccoc1`, the growth inhibition in assay [1] is 12.5%; in assay [2] it was -18.1%; in assay [3], 6.45%; in assay [4] it was 11.8%; in assay [5], 26.8%; in assay [6], 15.8%.

Consider `C(CCc1nnc2c(n1)CCCC2)Cc1nnc2c(n1)CCCC2`, for which the growth inhibition is -7.6% in assay [1]; -17.9% in assay [2]; -1.05% in assay [3]; -12.1% in assay [4]; 10.1% in assay [5]; -2.4% in assay [6].

Take `CCOC(=O)/C(C#N)=C\Nc1ccc(C)cc1`: the growth inhibition in assay [1] is -0.85%; in assay [2] it was -26.6%; in assay [3], -7.95%; in assay [4], -2.55%; in assay [5] it was -12.1%; in assay [6], -8.75%.

On to `O=C(c1ccccc1Cl)c1ccc2ccccc2c1C(=O)O`, for which the growth inhibition in assay [1] is 2.5%; in assay [2] it was -0.55%; in assay [3] it was -0.6%; in assay [4], 6%; in assay [5], -10%; in assay [6], 2.95%.

In the case of `CN(C)CCNC(=O)c1ccc(Cl)c2cc3ccccc3nc12`, the growth inhibition was 83.3% (active) in assay [1]; 66.3% in assay [2]; 58% in assay [3]; 50.7% in assay [4]; 15.7% in assay [5]; 85.8% (active) in assay [6].

On to `O=C1NC2(CCN(Cc3ccccc3)CC2)Nc2ccccc21`, for which the growth inhibition in assay [1] is -10.4%; in assay [2] it was 1.6%; in assay [3], -10.4%; in assay [4], -24.1%; in assay [5], 2.8%; in assay [6], -6.75%.

`Nc1nc(N)c(N=O)c(N)n1`: the growth inhibition in assay [1] is -10.9%; in assay [2], -8.85%; in assay [3] it was 0.6%; in assay [4], 21%; in assay [5], 3.5%; in assay [6], 15.2%.

Consider `CC(C)C(=O)NCCc1ccccc1`, for which the growth inhibition in assay [1] was 0%; in assay [2], 0.45%; in assay [3], -3.15%; in assay [4], -26.6%; in assay [5], -0.45%; in assay [6], 2.95%.

In the case of `COc1ccc(C2C(Cl)C(=O)N2NC(=O)Cc2ccccc2)cc1` (stereo not given), the growth inhibition is -10.6% in assay [1]; -11.9% in assay [2]; -7.3% in assay [3]; 8.95% in assay [4]; -10.9% in assay [5]; 12.6% in assay [6].

Turning to `O=C1Nc2cc(Cl)ccc2N=CC1NC(=O)C(c1ccccc1)c1ccccc1Cl` (stereo not given), the growth inhibition in assay [1] was -33.1%; in assay [2] it was -11.6%; in assay [3], -6.15%; in assay [4] it was -15.9%; in assay [5] it was -6.8%; in assay [6] it was -17.8%.

For the compound `C(=Nc1ccc(SSc2ccc(N=Cc3ccc4c(c3)OCO4)cc2)cc1)c1ccc2c(c1)OCO2`, the growth inhibition in assay [1] is 18.8%; in assay [2] it was 0.05%; in assay [3], -0.95%; in assay [4] it was -8.55%; in assay [5], 8.75%; in assay [6], 17.2%.

In the case of `CCOC(=O)C(C)(Br)C(Br)c1ccc([N+](=O)[O-])cc1` (stereo not given), the growth inhibition is 96.8% (active) in assay [1]; 93.2% (active) in assay [2]; 96.9% (active) in assay [3]; 42.7% in assay [4]; 80.9% (active) in assay [5]; 97% (active) in assay [6].

Consider `CC(=O)c1cccc(NC(=O)C(=O)C(C2OC(=O)c3ccccc32)[N+](=O)[O-])c1` (stereo not given), for which the growth inhibition in assay [1] is 5.45%; in assay [2], 11.6%; in assay [3], 17.6%; in assay [4], 11.4%; in assay [5], 3.2%; in assay [6], 8.5%.

Regarding `CCCCCCCCCCCCCCCC(=O)OC/C=C/COC(=O)c1ccccc1`, the growth inhibition in assay [1] was 22.9%; in assay [2], -9.7%; in assay [3] it was -6.25%; in assay [4], -2.95%; in assay [5], 2.65%; in assay [6], -13%.

`Cc1ccc(N2C(=O)CS/C2=C(\C#N)c2nc3ccccc3[nH]2)cc1`: the growth inhibition was -78.5% in assay [1]; -62% in assay [2]; -66.1% in assay [3]; -57.9% in assay [4]; -76.8% in assay [5]; -40.2% in assay [6].

Consider `N#CC1C(=O)NC(=S)NC1c1ccc(Cl)c(Cl)c1` (stereo not given), for which the growth inhibition is -3.15% in assay [1]; -16.9% in assay [2]; -25.9% in assay [3]; -19.6% in assay [4]; -13.8% in assay [5]; -5.25% in assay [6].

`CC(=O)OCC(=O)O[C@@H]1[C@H]2[C@@H](OC(=O)c3ccccc3)[C@@H](C)C[C@]2(O)[C@H](OC(C)=O)[C@@]2(C)C[C@]1(OC(C)=O)C[C@H]1C(=O)C(C)(C)[C@@H](OC(C)=O)[C@@H]12`: the growth inhibition in assay [1] was -7.35%; in assay [2], 8.2%; in assay [3], -0.3%; in assay [4], -15.3%; in assay [5], 0.3%; in assay [6], -17.8%.

With `CC1=C/C(=N\N(C)C)C(C(O)(C(F)(F)F)C(F)(F)F)C(C)(C)C1` (stereo not given), the growth inhibition in assay [1] was 4.75%; in assay [2], -19.1%; in assay [3], -10.4%; in assay [4] it was 9.35%; in assay [5], -14.7%; in assay [6], -13%.

Regarding `CCCCCCCCCCCCCCCCS(=O)(=O)N/N=C(/c1ccc(OC)c(OC)c1)N1CCCCC1`, the growth inhibition was -24.9% in assay [1]; -28.8% in assay [2]; 8.6% in assay [3]; 1.45% in assay [4]; -18.1% in assay [5]; -7% in assay [6].
